Results from PubChem BioAssay AID652104 (National Center for Advancing Translational Sciences (NCATS), 2013).
Values joined by “and” are separate entries in the source; they are usually repeats but may differ in a detail not shown here. Identical values can stand only once. About 7,200 (1.8%) of roughly 410,000 compounds were called active. Not shown: some 7% with an inconclusive outcome. Calls follow the shape of the dose curve; as a rule, active = well fitted activation curve with a large enough effect; inconclusive = small, poorly fitted or top-dose-only effect, or another doubt; inactive = no such curve, though single readings can be large or run the other way. The sample as a whole holds a higher share of actives than the screen did. Some compounds were tested as several samples or in several runs, with calls that do not always agree.

Experiment: qHTS of TDP-43 Inhibitors; also: nearly all actives have a fitted effect of over 50% in size; as to growth rescue (activation): % of control where 0% means no effect
Conditions: TDP-43 expressing yeast growth rescue, BacTiter-Glo, 24 h; series mostly up to 46.1 µM; growth rescue (activation): at the top concentration
Outline: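 Cell-based yeast growth screen: TDP-43 expression induced in galactose, inoculum OD600=0.02 after raffinose pregrowth to mid-log. Read-out BacTiter-Glo luminescence at 24 hr, 30 deg C; inhibition of toxicity seen as signal increase.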
Potency is read from the fitted curve at half-maximal effect.

Potency, active:
CCC(C)C(=O)Nc1ccccc1N1CCN(c2ccc(F)cc2)CC1 (stereo not given) 25.1 µM
Cc1ccc(S(=O)(=O)N2CCN(C(=O)Cc3sc(C)nc3-c3ccc(F)cc3)CC2)c(C)c1 35.5 µM
Cc1ccccc1NC(=O)CSC(=O)c1ccccc1 14.1 µM
Cc1ccc(-c2ccc(CN3C(C(C)C)C(=O)N(Cc4cn(CCC5OCCCO5)nn4)CCS3(=O)=O)cc2)cc1 (stereo not given) 35.5 µM
CCn1c(SCC(=O)Nc2ccccc2F)nc2c(c1=O)SC(C)C2 (stereo not given) 35.5 µM
C=CCNc1nc(Nc2ccc(Cl)cc2)nc(OC)n1 35.5 µM
O=C(c1ccccc1)c1ccc(OC(=O)N2CCCC2)cc1 11.2 µM
O=S(=O)(NC1CC2CCC1C2)c1ccc(Cl)cc1 (stereo not given) 7.08 µM
COc1ccccc1C1=CC(=O)C[C@H](c2ccc(F)cc2)C1 15.8 µM
Nc1c(-c2cccc(Cl)c2)cnn1-c1cccc([N+](=O)[O-])c1 10 µM
CN(c1ccccc1)S(=O)(=O)c1cc(C(=O)Nc2nc3ccccc3[nH]2)ccc1Cl 15.8 µM
CCOc1cc(/C=N/O)cc(Br)c1OC 11.2 µM
C=C1C(=O)OC2C1CCC(C)=CCCC1(C)OC21 (stereo not given) 14.1 µM
Cc1cc(-c2cccs2)nc(-n2cccc2)n1 12.6 µM
C=Cc1ccc(C(=O)N2CCCC(CCC(=O)N3CCN(c4ccccn4)CC3)C2)cc1 (stereo not given) 3.55 µM
C=CCn1c(-c2sc(-c3ccccc3)nc2C)n[nH]c1=S 35.5 µM
COc1ccc2c(c1)CC[C@@H]1[C@@H]2CC[C@]2(C)C(=O)CC[C@@H]12 12.6 µM
COc1ccc(Nc2cc(Cl)ccc2C(=O)O)cn1 10 µM
COc1ccccc1N1CCN(/N=C\C(Br)=C\c2ccccc2)CC1 11.2 µM

Potency, inactive and 12.6 µM (active):
Cc1cccc(CNS(=O)(=O)c2ccc(-c3cnc(C4CC4)o3)cc2)c1

Potency, inactive:
COc1ccc2c(c1)c1ncn(Cc3ccccn3)c(=O)c1n2C

Growth rescue (activation), inactive:
Cc1ccc(Cn2c(=O)n(Cc3nc(-c4ccccc4)no3)c(=O)c3cc4c(cc32)OCO4)cc1 1.98%
CCOc1ccc(N(Cc2ccccc2)C(=O)c2nc(SCC)ncc2Cl)cc1 -20.1%
CCN(Cc1ccccc1)Cc1c(O)ccc2c(=O)c(-c3ccc(Cl)cc3Cl)coc12 -19.7%
S=c1[nH]nc(Nc2ccccc2)s1 1.28%
COc1ccc(-c2noc(-c3ccc(N4CCN(c5ccccc5)CC4)c([N+](=O)[O-])c3)n2)cc1OC 22.5%
O=C(NC1CC(=O)N(c2ccc(Cl)cc2)C1)C1CCCC1 (stereo not given) 13.7%
COc1ccc(CNc2nc(-c3ccc(Cl)cc3)nn2S(=O)(=O)c2ccc(C)cc2)cc1 20.8%
COc1cccc(C(NC(C)=O)c2nc(-c3ccccc3OC)cs2)c1 (stereo not given) 13.7%
O=C(Oc1ccc(F)cc1)N1CCOCC1 -18.8%
O=C(O)C1CC(=O)N(Cc2cccnc2)C1 (stereo not given) -14.9%
Nc1nc(Nc2ccccc2F)nc(NC2CCCCC2)c1[N+](=O)[O-] -5.06%
CCN(c1ccc(Cl)cc1)S(=O)(=O)c1nnc(NC(=O)c2ccco2)s1 7.64%
CCOc1ccc(C(=O)N2CCN(CCc3ccccn3)CC2)cc1 19.5%
CCOc1cc(/C=C2\SC(N3CCCC(C)C3)=NC2=O)ccc1O (stereo not given) -3.68%
CN(C)c1ccc(C(CNS(=O)(=O)c2cc(F)ccc2F)N2CCOCC2)cc1 (stereo not given) -9.72%
O=C(Cc1ccc([N+](=O)[O-])cc1)NCCS(=O)(=O)N1CCN(c2ccccc2)CC1 10.9%
O=C(Cn1cc(SCc2cccc(Cl)c2)c2ccccc21)N1CCCCC1 21.1%
CC(C)(C)C(=O)c1c(N)[nH]c(C(=O)c2ccccc2)c1-c1ccc(F)cc1 22.8%
CCN(CC)S(=O)(=O)c1ccc2c(c1)c(=O)c(C(=O)N1CCN(c3cccc(Cl)c3)CC1)cn2C 15.9%
COCCCNC(=O)c1c(NC(=O)c2cc(=O)c3cc(C)c(C)cc3o2)sc2c1CCCC2 -1.04%
COc1ccc(C2c3c(oc4ccccc4c3=O)C(=O)N2Cc2ccc3c(c2)OCO3)cc1 (stereo not given) -8.02%
COC(=O)c1cc2occc2n1Cc1nc(-c2ccc(C)cc2)oc1C 10.7%
COc1ccc(CCNC(=O)c2cc(=O)c3c(C)cc(C)cc3o2)cc1OC 1.87%
COc1ccccc1CNC(=O)CCCn1c(=O)c2ccccc2n(CC(=O)Nc2ccc(C)cc2Cl)c1=O 9.64%
O=C(NCc1ccc(Cl)cc1)C1CCN(S(=O)(=O)c2cccs2)CC1 11.5%
CCCCNC(=O)CSc1nc2cc3c(cc2c(=O)n1CCCCCC(=O)NCc1ccc2c(c1)OCO2)OCO3 18.1%
COc1ccc(C2=CC(c3ccccc3Cl)n3nc(-c4ccc(Cl)cc4)nc3N2)cc1 (stereo not given) 9.18%
CCOC(=O)c1ccc(NC(=O)CCS(=O)(=O)c2ccc(C)cc2)cc1 0%
CCCCOC(=O)/C(C#N)=C/c1ccc(-c2cccc(C(F)(F)F)c2)o1 24.7%
Cc1c(-c2nc(-c3ccc4c(c3)OCO4)no2)nnn1-c1ccc(Br)cc1F 13.5%
Fc1ccc(-c2nc(Nc3cccc(Cl)c3)nc3c2COc2ccccc2-3)cc1 2.51%
Cc1cc2oc(C(=O)N(Cc3ccc(Cl)cc3)Cc3ccco3)c(C)c2cc1Cl 17.3%
CCc1ccc(C(=O)NNC(=O)C2CCN(c3ncnc4sc(C)c(C)c34)CC2)cc1 -1.89%
Cc1cccc2nc(-c3ccc(Cl)s3)c(Nc3ccc4c(c3)OCCO4)n12 23.9%
CC(C)NC(=O)c1ccc(Sc2ccccc2)c([N+](=O)[O-])c1 -0.383%
Cc1ccc2cccc(NC(=O)C(C)Oc3ccc(C)c(C)c3)c2n1 (stereo not given) 20%
CCN(CC)c1ccc(NC(=O)CN2C(=O)c3cccnc3Oc3ccc(Cl)cc32)c(C)c1 9.93%
Cc1cccc(OCC(=O)N(Cc2ccc(C(C)C)cc2)Cc2ccco2)c1C -2.83%
COc1ccc(C2=NN(C(=O)CSc3nnnn3C)C(c3ccco3)C2)cc1 (stereo not given) 12.1%
CC1Cc2cc(S(=O)(=O)CCC(=O)NCc3ccc(Cl)cc3)ccc2N1C(=O)C1CC1 (stereo not given) 3.43%
CCC(=O)N1CCc2cc(S(=O)(=O)NC(CC(C)C)C(=O)NCCc3cccc(C)c3)ccc21 (stereo not given) 12.7%
O=C(NCCc1ccccn1)c1ccc(COc2ccccc2)o1 17.8%
CCOC(=O)c1cc2occc2n1CC(=O)NC1CCC(C)CC1 (stereo not given) -11.8%
CSc1cccc(NC(=S)N(C(C)C)C(C)c2ccccn2)c1 (stereo not given) -6.51% [at 9.22 µM]
COc1ccc2c(c1)c(N1CCCC1=O)c(C(=O)Nc1ccccc1C(F)(F)F)n2C -6.33%
COc1ccc(Cl)cc1NC(=O)CSc1nc(=O)[nH]c2c1CCCC2 20.8%
COc1ccc(CCN2C(=O)c3oc4cc(C)cc(C)c4c(=O)c3C2c2ccccc2F)cc1OC (stereo not given) -2.16%
O=C(Nc1ccc2nc(SCC(=O)N3CCc4ccccc43)sc2c1)c1ccccc1F -12.6%
CCOc1ccc(Nc2c(S(=O)(=O)c3ccccc3)cnc3ccccc23)cc1 21.1%
O=C(NCCc1ccccc1)c1ccc2c(c1)N(Cc1ccccc1)C(=O)c1ccccc1S2(=O)=O 26.3%
COc1ccc(CC(=O)N2CC(=O)Nc3ccc(Br)cc3C2c2ccc(F)cc2)cc1OC (stereo not given) -19.6%
CCc1ccc2oc(-c3ccc(C)c(NC(=O)/C=C/c4ccco4)c3)nc2c1 19.8%
Cc1ccc(C)c(N2CCN(C(c3ccccc3)c3nnc(-c4ccccc4)o3)CC2)c1 (stereo not given) 20.5%
Cc1nn(C(=O)c2c(F)cccc2F)c(C)c1S(=O)(=O)N1CCOCC1 21.3%
Cc1ccc(CSc2nc3cccnc3n2Cc2ccc(C(=O)NC3CC3)cc2)cc1 6.89%
CCOC(=O)Cn1c(=O)n(C2CCCCC2)c2nc(-c3cccc(OC)c3)nc(C(N)=O)c21 -2.36%
COc1ccc(OCCCn2c(C)nc3cc(C)c(C)cc32)cc1 21.8%
Cn1nnnc1SCCNCc1ccc(Cl)c(Cl)c1 10.9%
CCC(C)NC(=O)CN(C1CCCCC1)S(C)(=O)=O (stereo not given) -30.4%
O=C(CSc1ccc(-c2ccc(F)cc2)nn1)Nc1ccc2c(c1)OCCO2 17.7%
Nc1ncc(S(=O)(=O)Nc2ccc(OC(F)(F)F)cc2)cn1 20.6%
CCCCN1CC(c2nc3ccccc3n2CCCCOc2ccc(C)cc2C)CC1=O (stereo not given) -86.6%
CCC(Sc1nnc(-c2ccc(OC)cc2)c(-c2ccc(OC)cc2)n1)C(=O)NC1CCCCC1 (stereo not given) 10.9%
CCc1ccccc1OCCSc1nc(-c2cccs2)nc2cc(=O)[nH]n12 2.88%
Cc1cccc(Cn2c(SCc3ccc(C(=O)N4CCC(C)CC4)cc3)nc3ccncc32)c1 -2.39%
Cc1nn(C(C)C(=O)NCCc2ccccc2)c(=O)c2c1sc1ccccc12 (stereo not given) 7.28%
Cc1ccc2nc(CN3CCN(S(=O)(=O)c4ccc(C)c(C)c4)CC3)oc2c1 24.1%
CCOc1ccc(N(CC)S(=O)(=O)N2CCCC(C(=O)NCc3ccc(Cl)cc3)C2)cc1 (stereo not given) -15.1%
COc1ccccc1NC(=O)c1oc2ccccc2c1NC(=O)C(C)C 15.9%
CCOc1ccccc1NC(=O)CN1CCCN(Cc2cccc(Cl)c2)S1(=O)=O 24.2%
CCc1cccc(C)c1Nc1c(-c2ccc(N(C)C)cc2)nc2ncccn12 -4.39%
Cc1c(Cl)cccc1NC(=O)C1CCCN(C(=O)c2cnn(-c3ccccc3)c2-n2cccc2)C1 (stereo not given) 0.375%
CCc1nc2nc(C)cc(Nc3ccc(F)c(Cl)c3)n2n1 24.6%
CC(Sc1oc(-c2ccco2)nc1S(=O)(=O)c1ccc(Br)cc1)c1ccccc1 (stereo not given) -9.35%
Cc1ccc(S(=O)(=O)N(Cc2nc(-c3ccc(Cl)cc3)no2)C2CCCCC2)cc1 7.13%
Cc1cc(/C=N/NC(N)=O)c(C)n1C1CCCCC1 -16.5%
Cc1ccc(Nc2ccc3cc(S(=O)(=O)N4CCCCC4)ccc3n2)cc1F 21.6%
CC1CN(C(=O)N2CCC(C(=O)NCc3ccco3)CC2)c2cc(Cl)ccc2O1 (stereo not given) 0%
COc1ccc(N(CC(=O)NC(C)(C)C)C(=O)c2ccco2)cc1 11.1%
